Reference: PubChem BioAssay (EPA / NIEHS)
Activity calls are given as the source filed them. How the source made its calls: active means hit-call score of the fitted dose curve at least 0.9, where 1 is the maximum; inactive means score below 0.9.

Tests used:
Details in all cases: mRNA level, 48 h; actives raise or lower the signal
[1] = read-out: adenosine kinase (ADK) gene, ADK (gene 132); assay: LTEA_HepaRG_ADK: Life Technologies and Expression Analysis (LTEA) Assay for adenosine kinase (ADK) gene using HepaRG (AID 2283471)
Procedure, shortened: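 Differentiated HepaRG cells dosed 48 h in serum-free induction medium, 0.5% DMSO vehicle, eight half-log concentrations from 100 uM, in duplicate. ADK mRNA by TaqMan qRT-PCR normalised to ACTB, GAPDH, POLR2A; bidirectional fit versus DMSO.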

[2] = read-out: Alpha-fetoprotein (AFP) gene, AFP (gene 174); assay: LTEA_HepaRG_AFP: Life Technologies and Expression Analysis (LTEA) Assay for Alpha-fetoprotein (AFP) gene using HepaRG (AID 2283472)
Procedure, shortened: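 qRT-PCR (Fluidigm TaqMan) readout of AFP transcript, normalized to three housekeeping genes, fitted bidirectionally against 0.5% DMSO baseline. HepaRG cells received chemicals for 48 h in serum-free induction medium, top concentration 100 uM, half-log steps.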

BCL2L11 (gene 10018) = assay: LTEA_HepaRG_BCL2L11: Life Technologies and Expression Analysis (LTEA) Assay for Bcl-2 (BCL2L11) gene using HepaRG (AID 2283473)
Procedure, shortened: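 Read-out is BCL2L11 transcript level by qRT-PCR, normalized to three housekeeping genes and fitted bidirectionally against 0.5% DMSO vehicle. HepaRG cells received chemicals for 48 h in serum-free induction medium, 100 uM down in half-log dilutions.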

[3] = read-out: Apolipoprotein A-V (APOA5) gene, APOA5 (gene 116519); assay: LTEA_HepaRG_APOA5: Life Technologies and Expression Analysis (LTEA) Assay for Apolipoprotein A-V (APOA5) gene using HepaRG (AID 2283474)
Procedure, shortened: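 Readout is APOA5 transcript level by qRT-PCR on Fluidigm dynamic arrays, normalized to three housekeeping genes. HepaRG cultures received chemicals for 48 h at up to 100 uM (half-log steps, 0.5% DMSO), with gain or loss scored relative to DMSO.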

[4] = read-out: Bcl-2 (BID) gene, BID (gene 637); assay: LTEA_HepaRG_BID: Life Technologies and Expression Analysis (LTEA) Assay for Bcl-2 (BID) gene using HepaRG (AID 2283476)
Procedure, shortened: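 HepaRG, 48 h exposure, 8-pt half-log series, top 100 uM, 0.5% DMSO vehicle, duplicates. Readout: BID mRNA by TaqMan qRT-PCR; housekeeping-normalized; bidirectional curve fit vs DMSO baseline.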

Caspase-3 (Homo sapiens) = Caspase-3 (Homo sapiens) (UniProt P42574); assay: LTEA_HepaRG_CASP3: Life Technologies and Expression Analysis (LTEA) Assay for cysteine-aspartic acid protease (CASP3) using HepaRG (AID 2283477)
Sequence of Caspase-3 (Homo sapiens) (P42574 whole entry, looked up): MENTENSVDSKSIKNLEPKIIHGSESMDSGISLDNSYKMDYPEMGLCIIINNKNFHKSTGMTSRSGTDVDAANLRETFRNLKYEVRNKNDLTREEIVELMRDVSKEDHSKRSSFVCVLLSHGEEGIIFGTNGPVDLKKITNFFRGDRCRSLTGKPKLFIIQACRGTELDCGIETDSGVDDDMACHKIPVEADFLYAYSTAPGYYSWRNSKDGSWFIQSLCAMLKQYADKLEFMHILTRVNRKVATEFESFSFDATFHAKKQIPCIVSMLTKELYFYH
Procedure, shortened: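 Read-out is CASP3 mRNA level by TaqMan qRT-PCR in human HepaRG cells after 48 h chemical exposure. Eight half-log concentrations topping at 100 uM were tested in 0.5% DMSO; gain or loss was fitted relative to DMSO.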

[5] = read-out: Cytochrome P450 (CYP24A1), CYP24A1 (gene 1591); assay: LTEA_HepaRG_CYP24A1: Life Technologies and Expression Analysis (LTEA) Assay for Cytochrome P450 (CYP24A1) using HepaRG (AID 2283478)
Procedure, shortened: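 HepaRG, 48 h chemical exposure, 8-pt half-log CRC from 100 uM, 0.5% DMSO vehicle, duplicates. Endpoint: CYP24A1 mRNA by Fluidigm TaqMan qRT-PCR, normalized ACTB/GAPDH/POLR2A; gain/loss fit vs DMSO.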

[6] = read-out: Cytochrome P450 (CYP1A2), CYP1A2 (gene 1544); assay: LTEA_HepaRG_CYP1A2: Life Technologies and Expression Analysis (LTEA) Assay for Cytochrome P450 (CYP1A2) using HepaRG (AID 2283479)
Procedure, shortened: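 CYP1A2 transcript induction or loss, quantified by Fluidigm qRT-PCR against three housekeeping genes, was fitted bidirectionally against 0.5% DMSO controls. Human HepaRG cells received eight half-log concentrations from 100 uM over 48 h.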

[7] = read-out: cysteine-aspartic acid protease (CASP8), CASP8 (gene 841); assay: LTEA_HepaRG_CASP8: Life Technologies and Expression Analysis (LTEA) Assay for cysteine-aspartic acid protease (CASP8) using HepaRG (AID 2283480)
Procedure, shortened: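 Concentration-response in duplicate up to 100 uM (half-log steps, 0.5% DMSO) on differentiated HepaRG cultures for 48 h. Expression change of CASP8 mRNA is determined by TaqMan qRT-PCR with housekeeping-gene normalization.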

[8] = read-out: Cytochrome P450 2C19 (Homo sapiens) (UniProt P33261); assay: LTEA_HepaRG_CYP2C19: Life Technologies and Expression Analysis (LTEA) Assay for CYP2C19 using HepaRG (AID 2283482)
Procedure, shortened: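 Transcript levels of CYP2C19 were quantified by qRT-PCR after HepaRG cells were treated for 48 hours with test chemicals up to 100 uM (eight half-log concentrations, 0.5% DMSO vehicle). Gain or loss of signal was fitted relative to DMSO.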

CYP2C8 (gene 1558) = assay: LTEA_HepaRG_CYP2C8: Life Technologies and Expression Analysis (LTEA) Assay for CYP2C8 using HepaRG (AID 2283483)
Procedure, shortened: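 This is a transcriptional endpoint in HepaRG cultures: 48 h exposure, highest concentration 100 uM. CYP2C8 mRNA is quantified by TaqMan qRT-PCR.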

CYP2C9 (gene 1559) = assay: LTEA_HepaRG_CYP2C9: Life Technologies and Expression Analysis (LTEA) Assay for CYP2C9 using HepaRG (AID 2283484)
Procedure, shortened: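 Eight-point concentration-response (highest 100 uM, half-log dilutions) in HepaRG cells for 48 h; CYP2C9 expression by qRT-PCR normalized to ACTB, GAPDH, POLR2A. Bidirectional fit, DMSO baseline.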

CYP2E1 (gene 1571) = assay: LTEA_HepaRG_CYP2E1: Life Technologies and Expression Analysis (LTEA) Assay for CYP2E1 using HepaRG (AID 2283485)
Procedure, shortened: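 CYP2E1 transcript was measured by TaqMan qRT-PCR in human HepaRG cultures after 48 h chemical exposure (top 100 uM, half-log steps, 0.5% DMSO vehicle). Housekeeping-gene normalization; gain or loss fitted relative to DMSO baseline.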

CYP4A11 (gene 1579) = assay: LTEA_HepaRG_CYP4A11: Life Technologies and Expression Analysis (LTEA) Assay for CYP4A11 using HepaRG (AID 2283486)
Procedure, shortened: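 HepaRG, 48 h chem exposure, 8 conc (100 uM top, half-log), 0.5% DMSO vehicle; qRT-PCR readout, housekeeping-gene normalized; bidirectional curve fit vs DMSO baseline.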

[9] = read-out: Cytochrome P450 3A4 (Homo sapiens) (UniProt P08684); assay: LTEA_HepaRG_CYP3A4: Life Technologies and Expression Analysis (LTEA) Assay for CYP3A4 using HepaRG (AID 2283487)
Procedure, shortened: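 Differentiated HepaRG cells in serum-free induction medium exposed in duplicate for 48 h to 8 half-log concentrations up to 100 uM in 0.5% DMSO. CYP3A4 mRNA measured by qRT-PCR normalized to ACTB, GAPDH and POLR2A; bidirectional fit versus DMSO.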

[10] = read-out: DNA damage-inducible transcript 3 (DDIT3), DDIT3 (gene 1649); assay: LTEA_HepaRG_DDIT3: Life Technologies and Expression Analysis (LTEA) Assay for DNA damage-inducible transcript 3 (DDIT3) using HepaRG (AID 2283488)
Procedure, shortened: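 qRT-PCR readout (Fluidigm TaqMan), housekeeping-normalized to ACTB, GAPDH, POLR2A. HepaRG cells, 48 h exposure, 8-point half-log series from 100 uM in 0.5% DMSO, duplicates. Gain or loss of signal fitted against DMSO baseline.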

[11] = read-out: Pro-epidermal growth factor (Homo sapiens) (UniProt P01133); assay: LTEA_HepaRG_EGF: Life Technologies and Expression Analysis (LTEA) Assay for Epidermal growth factor (EGF) using HepaRG (AID 2283489)
Procedure, shortened: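 HepaRG, 48 h dosing, 100 uM top, half-log x8, 0.5% DMSO. Readout: TaqMan qRT-PCR (Fluidigm array), housekeeping-normalized. Gain or loss of signal fit vs DMSO.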

[12] = read-out: Early growth response protein 1 (EGR1) transcription factor, EGR1 (gene 1958); assay: LTEA_HepaRG_EGR1: Life Technologies and Expression Analysis (LTEA) Assay for Early growth response protein 1 (EGR1) transcription factor using HepaRG (AID 2283490)
Procedure, shortened: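 EGR1 expression change in human HepaRG after 48 h chemical exposure, assessed by housekeeping-normalized qRT-PCR; concentration-response up to 100 uM, fitted in both directions against DMSO controls.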

[13] = read-out: Apoptosis regulator Bcl-2 (Homo sapiens) (UniProt P10415); assay: LTEA_HepaRG_BCL2: Life Technologies and Expression Analysis (LTEA) Assay for Bcl-2 gene using HepaRG (AID 2283475)
Procedure, shortened: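 qRT-PCR read-out (Fluidigm TaqMan) of BCL2 transcript, normalised to three housekeeping genes, after 48 h chemical exposure of HepaRG cells; 8-point half-log series, top 100 uM, 0.5% DMSO vehicle. Gain or loss of signal fitted relative to DMSO baseline.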

[14] = read-out: Cytochrome P450 (CYP2B6), CYP2B6 (gene 1555); assay: LTEA_HepaRG_CYP2B6: Life Technologies and Expression Analysis (LTEA) Assay for Cytochrome P450 (CYP2B6) using HepaRG (AID 2283481)
Procedure, shortened: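 HepaRG cells plated 48 h, switched to serum-free induction medium, then dosed 48 h (8 points, half-log from 100 uM, 0.5% DMSO). RNA isolated; CYP2B6 expression measured by qRT-PCR; gain or loss fitted relative to DMSO.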

Measured: AC50

Sequence of Cytochrome P450 2C19 (Homo sapiens) (P33261 whole entry, looked up): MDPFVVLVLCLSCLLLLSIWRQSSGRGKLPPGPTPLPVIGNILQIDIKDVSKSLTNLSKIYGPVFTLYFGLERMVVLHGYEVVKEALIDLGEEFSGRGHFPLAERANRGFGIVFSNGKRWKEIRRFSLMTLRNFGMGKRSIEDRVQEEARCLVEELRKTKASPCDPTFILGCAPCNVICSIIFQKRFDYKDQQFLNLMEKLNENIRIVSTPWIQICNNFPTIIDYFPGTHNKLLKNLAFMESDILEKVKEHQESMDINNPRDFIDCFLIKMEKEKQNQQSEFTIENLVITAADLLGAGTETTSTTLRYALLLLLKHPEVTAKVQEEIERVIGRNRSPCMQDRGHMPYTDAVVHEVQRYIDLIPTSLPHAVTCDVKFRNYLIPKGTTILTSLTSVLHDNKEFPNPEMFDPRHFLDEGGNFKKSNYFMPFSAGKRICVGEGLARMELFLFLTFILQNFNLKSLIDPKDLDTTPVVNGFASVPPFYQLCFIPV
Sequence of Cytochrome P450 3A4 (Homo sapiens) (P08684 whole entry, looked up): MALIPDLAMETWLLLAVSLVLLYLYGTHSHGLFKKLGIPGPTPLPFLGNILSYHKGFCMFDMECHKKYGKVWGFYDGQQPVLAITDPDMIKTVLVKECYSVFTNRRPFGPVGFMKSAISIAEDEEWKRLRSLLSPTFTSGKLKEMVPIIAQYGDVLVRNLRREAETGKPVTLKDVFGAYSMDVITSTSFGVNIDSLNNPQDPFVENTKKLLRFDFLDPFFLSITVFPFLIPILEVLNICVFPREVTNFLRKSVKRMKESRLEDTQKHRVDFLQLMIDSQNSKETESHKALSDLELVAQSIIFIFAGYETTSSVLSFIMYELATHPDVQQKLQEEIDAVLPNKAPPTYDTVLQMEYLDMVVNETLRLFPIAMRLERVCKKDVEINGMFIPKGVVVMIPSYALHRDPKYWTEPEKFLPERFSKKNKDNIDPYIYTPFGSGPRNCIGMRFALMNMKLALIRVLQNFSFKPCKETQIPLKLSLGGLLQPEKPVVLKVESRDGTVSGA
Sequence of Apoptosis regulator Bcl-2 (Homo sapiens) (P10415 whole entry, looked up): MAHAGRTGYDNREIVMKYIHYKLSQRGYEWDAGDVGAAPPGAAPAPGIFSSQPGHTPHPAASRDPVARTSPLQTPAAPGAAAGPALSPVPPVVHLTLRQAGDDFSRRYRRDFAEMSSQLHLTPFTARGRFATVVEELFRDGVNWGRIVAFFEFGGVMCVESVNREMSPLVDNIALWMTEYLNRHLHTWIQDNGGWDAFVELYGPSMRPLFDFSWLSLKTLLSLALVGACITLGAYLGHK

COC(=O)CCCC(=O)OC
not listed: [13] | [14]
inactive: all other assays above

S=c1[nH]c2ccccc2s1
active: [6] 10.7 µM
not listed: [1]
inactive: all other assays above

Cc1ccc(-c2cc(C(F)(F)F)nn2-c2ccc(S(N)(=O)=O)cc2)cc1
active: [1] 93.8 µM | BCL2L11 (gene 10018) 82.5 µM | [6] 15.8 µM | [14] 90.2 µM | [8] 23.6 µM | CYP2E1 (gene 1571) 38.2 µM | CYP4A11 (gene 1579) 6 µM | [10] 68.8 µM
not listed: [9] | [13]
inactive: all other assays above

CCC(C)N(C)C(=O)c1cc2ccccc2c(-c2ccccc2Cl)n1 (configuration not stated)
inactive: [1] | [3] | [4] | Caspase-3 (Homo sapiens) | [5] | [7] | CYP2C9 (gene 1559) | [11] | [12]
active: [2] 31.8 µM | BCL2L11 (gene 10018) 31.8 µM | [6] 50.5 µM | [14] 1.38 µM | [8] 4.31 µM | CYP2C8 (gene 1558) 1.77 µM | CYP2E1 (gene 1571) 14.1 µM | CYP4A11 (gene 1579) 15.4 µM | [9] 3.23 µM | [10] 46.6 µM

CCCCCCCCCC[N+](C)(C)[O-]
not listed: [13] | [14]
inactive: all other assays above

OCC(O)CO
active: [14] 22.6 µM
not listed: [13]
inactive: all other assays above

CN(C)CCCN1c2ccccc2Sc2ccc(Cl)cc21
active: [1] 90.5 µM | [2] 26.6 µM | BCL2L11 (gene 10018) 72.8 µM | [3] 85.8 µM | [6] 19.4 µM | [7] 94.5 µM | CYP2E1 (gene 1571) 13.3 µM | CYP4A11 (gene 1579) 84.7 µM | [10] 61.3 µM | [12] 88.2 µM
inactive: [4] | Caspase-3 (Homo sapiens) | [5] | CYP2C8 (gene 1558) | CYP2C9 (gene 1559) | [11]
